Growth data for 7 molecules are collected here from PubChem BioAssay (NCI).

This is part of a sample that, as a whole, favours compounds with a hit. Of some 83,000 tested, about 20% had one in any assay.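 The endpoint reported here, percent growth, reads 100 for growth as untreated, 0 for no net growth and -100 for all cells dead.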 Unmarked numbers belong to inactive results. Active and inactive are the calls of the source. How the source made its calls: active means growth percent below 10; inactive means the rest.

Test systems include DU-145 prostate; K-562 leukemia; MALME-3M melanoma; MDA-MB-231 breast; RXF 393 renal; SF-268 CNS; SF-295 CNS; SF-539 CNS; UACC-257 melanoma; M14 melanoma; HCT-15 colon; HT29 colon; SNB-75 CNS; SNB-19 CNS; U251 CNS; PC-3 prostate; SK-MEL-5 melanoma; UACC-62 melanoma; LOX IMVI melanoma; SK-MEL-28 melanoma.
Common to all, as to experiment: NCI-60 one-dose screen, 48 h (100 = growth as untreated, 0 = no growth, -100 = all killed)
Conditions in all cases: 10 µM unless noted

With `COc1cccc(Cn2c(-c3nonc3NC(C)=O)nc3ccccc32)c1`, the growth with DU-145 prostate was 13.8%; in the assay with K-562 leukemia, 13.9%; with MALME-3M melanoma it was 42.3%; in the assay with MDA-MB-231 breast, 46.1%; in the assay with RXF 393 renal, -17% (active); with SF-268 CNS, 59.5%. The growth is 15% in the assay with SF-295 CNS; 36.7% in the assay on SF-539 CNS; 52.7% with UACC-257 melanoma; 14.1% with M14 melanoma; 34.9% in the assay on HCT-15 colon; 21.5% in the assay on HT29 colon. Further, the growth with SNB-75 CNS is 10.1%; in the assay on SNB-19 CNS, 71.3%; with U251 CNS, 27.1%; in the assay with PC-3 prostate, 21.4%; with SK-MEL-5 melanoma, 28.4%; with UACC-62 melanoma it was 45.2%. The growth is 50.2% with LOX IMVI melanoma and 57.3% in the assay on SK-MEL-28 melanoma.
For the molecule `COc1ccc(/C=C(/C(=O)N2CCN(c3ccccc3)CC2)c2cc(OC)c(OC)c(OC)c2)cc1N`, the growth in the assay on DU-145 prostate was 15.2%; in the assay on K-562 leukemia, 6.11% (active); with MALME-3M melanoma, 66.3%; in the assay with MDA-MB-231 breast it was 22.1%; in the assay with RXF 393 renal it was -1.82% (active); in the assay with SF-268 CNS, 46.6%. The growth with SF-295 CNS was 7.2% (active); in the assay on SF-539 CNS, -17.4% (active); in the assay on UACC-257 melanoma it was 69.2%; in the assay with M14 melanoma, 1.47% (active); in the assay with HCT-15 colon it was 14.6%; in the assay on HT29 colon it was 7.35% (active). The growth is 53.3% in the assay on SNB-75 CNS; 24.5% in the assay on SNB-19 CNS; 14.5% with U251 CNS; 26.7% with PC-3 prostate; 7.37% (active) in the assay on SK-MEL-5 melanoma; 27.9% in the assay with UACC-62 melanoma. In addition, the growth in the assay on LOX IMVI melanoma is 27.2%; with SK-MEL-28 melanoma it was 64%.
On to `COc1cc(Nc2ccnc3ccc(Br)cc23)cc(OC)c1OC`, for which the growth in the assay with DU-145 prostate is 59.1%; in the assay with K-562 leukemia it was 10.2%; with MALME-3M melanoma it was 46.7%; in the assay with MDA-MB-231 breast it was 38%; with RXF 393 renal, 2.9% (active); in the assay with SF-268 CNS, 47.6%. Also, the growth with SF-295 CNS is 25.6%; in the assay on SF-539 CNS, 12.7%; in the assay with UACC-257 melanoma it was 38.2%; in the assay with M14 melanoma it was 14.3%; in the assay with HCT-15 colon, 30.6%; with HT29 colon, 14.2%. Besides, the growth with SNB-75 CNS is -4.34% (active); in the assay on SNB-19 CNS it was 32.9%; in the assay with U251 CNS it was 18.6%; in the assay with PC-3 prostate it was 26.7%; with SK-MEL-5 melanoma it was 8.82% (active); with UACC-62 melanoma it was 30.4%. The growth is 32% in the assay with LOX IMVI melanoma and 58.3% with SK-MEL-28 melanoma.
As for `CC1(C)CC[C@]2(C(=O)N3CCNCC3)CC[C@]3(C)C(=CC[C@@H]4[C@@]5(C)CCC(=O)C(C)(C)[C@@H]5CC[C@]43C)[C@@H]2C1`, the growth was 109% in the assay with DU-145 prostate; 109% in the assay on K-562 leukemia; 112% with MALME-3M melanoma; 112% with MDA-MB-231 breast; 115% with RXF 393 renal; 100% with SF-268 CNS. Further, the growth is 99.5% with SF-295 CNS; 101% in the assay on SF-539 CNS; 106% in the assay with UACC-257 melanoma; 109% in the assay on M14 melanoma; 105% with HCT-15 colon; 107% in the assay with HT29 colon. The growth was 91.6% in the assay on SNB-75 CNS; 98% with SNB-19 CNS; 105% with U251 CNS; 101% with PC-3 prostate; 102% in the assay with SK-MEL-5 melanoma; 98.9% in the assay with UACC-62 melanoma. For the same molecule, the growth in the assay on LOX IMVI melanoma is 95.7%.
For `COc1cc2nccc(Oc3ccc(NC(=O)C4(C(=O)Nc5ccc(F)cc5)CC4)cc3)c2cc1OC(=O)c1ccc(N)cc1`, the growth with DU-145 prostate is 45.3%; in the assay with K-562 leukemia, -20.9% (active); with MALME-3M melanoma, 26%; in the assay on MDA-MB-231 breast, -1.25% (active); in the assay on RXF 393 renal it was -10.4% (active); in the assay with SF-268 CNS, 29.4%. Also, the growth in the assay with SF-295 CNS is -74.6% (active); in the assay on SF-539 CNS, -1.2% (active); in the assay on UACC-257 melanoma, 33.5%; in the assay with M14 melanoma, 10.8%; in the assay on HCT-15 colon, 25.9%; in the assay with HT29 colon it was 1.03% (active). Besides, the growth with SNB-75 CNS is -34.6% (active); in the assay with SNB-19 CNS, 37.6%; in the assay on U251 CNS, 7.81% (active); in the assay on PC-3 prostate it was 25.4%; in the assay with SK-MEL-5 melanoma, 34%; in the assay with UACC-62 melanoma, 40.1%. Further, in the assay on LOX IMVI melanoma, the growth is -51.4% (active).
On to `COC1=CC(c2ccc[nH]2)=N/C1=C\c1[nH]c(C)c(C(=O)CCCCCCCCC(=O)O[C@H]2CC[C@H]3C4CCc5cc(O)ccc5C4CC[C@]23C)c1C` (stereo partly drawn), for which the growth with DU-145 prostate is 32.2%; in the assay with K-562 leukemia, 13.1%; in the assay on MALME-3M melanoma it was 40.5%; in the assay with MDA-MB-231 breast, 3.86% (active); in the assay on RXF 393 renal it was 52.5%; in the assay on SF-268 CNS, 38.7%. The growth is 28.8% in the assay with SF-295 CNS; 32.5% in the assay on SF-539 CNS; 49.2% with UACC-257 melanoma; -35.7% (active) with M14 melanoma; 41% in the assay with HCT-15 colon; 14.3% with HT29 colon. Also, the growth in the assay on SNB-75 CNS was 19.6%; in the assay on SNB-19 CNS, 56.2%; in the assay with U251 CNS, 20.9%; in the assay on PC-3 prostate it was 23%; in the assay with SK-MEL-5 melanoma, -83% (active); in the assay with UACC-62 melanoma, -48.3% (active). For the same molecule, the growth in the assay with LOX IMVI melanoma was -44.2% (active); in the assay on SK-MEL-28 melanoma, 34.5%.
With `CCCCCc1c(C)[nH]c(/C=C2\N=C(c3ccc[nH]3)C=C2CC)c1C`, the growth with DU-145 prostate is -94.8% (active); with K-562 leukemia, -75.8% (active); in the assay with MALME-3M melanoma, -74.9% (active); in the assay with MDA-MB-231 breast it was -94.3% (active); in the assay on RXF 393 renal, -91% (active); in the assay on SF-268 CNS it was -75.8% (active). Moreover, the growth in the assay with SF-295 CNS is -70.9% (active); in the assay with SF-539 CNS it was -82.7% (active); in the assay on UACC-257 melanoma, -84.2% (active); in the assay with M14 melanoma, -96.6% (active); in the assay on HCT-15 colon, -83.5% (active); with HT29 colon, -86.9% (active). The growth in the assay on SNB-75 CNS was -81.4% (active); in the assay on SNB-19 CNS it was -95.4% (active); with U251 CNS, -95.3% (active); with PC-3 prostate, -89.3% (active); with SK-MEL-5 melanoma, -96.5% (active); with UACC-62 melanoma, -97.4% (active). For the same molecule, the growth in the assay with LOX IMVI melanoma was -90.7% (active); in the assay with SK-MEL-28 melanoma, -97.4% (active).
